High-throughput results from PubChem BioAssay.
Most compounds without a hit are left out; they make up all but 3.4% or so of the library.
Mcl-1 Bim block: human Bim-Mcl-1 interaction inhibition. inhibition, % at 10 µM. Q07820. 190,000 tested, 0.1% active. Bead-based flow cytometry, Bim peptide-Mcl-1 binding; in the data active = inhibition above about 40%;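 note: 0% = no compound tracer wells and 100% = peptide blocker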
Mcl1 Noxa PPI: Mcl-1/Noxa interaction inhibition | TR-FRET Mcl-1/Noxa peptide binding, 2 h | inhibition, % at 21.7 µM | 220,000 tested, 1.5% active | AID 1022;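 active = compounds that cut the protein-peptide binding signal by more than 50% relative to plate controls in a single-dose test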;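 note: His-tagged Mcl-1 with rhodamine Noxa BH3 peptide and terbium anti-His antibody; 0% = Mcl-1 plus Noxa peptide wells and 100% = peptide-only wells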
14-3-3 Bad PPI: disrupts binding of bovine 14-3-3 zeta to phospho-Bad peptide; P63103; inhibition, % at 21.7 µM; 220,000 tested, 0.71% active; AID 781; TR-FRET 14-3-3zeta/Dy647-pBad peptide displacement, 1 h;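 active = inhibition above about 70%, limit read from the data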;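 note: 0% = full 14-3-3 plus peptide FRET controls and 100% = background without 14-3-3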
m-calpain inh: blocks pig calpain II enzyme activity | purified calpain II, fluorogenic peptide substrate, 30 min | 220,000 tested, 0.37% active | inhibition, % at 16 µM | AID 1236;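 active = inhibition above about 50%, limit read from the data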
NCF1 inh: inhibitors of human p47phox binding | p47phox/p22phox peptide binding, fluorescence polarization, 2 h | inhibition, % at 24.7 µM | 220,000 tested, 0.53% active | AID 1274;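 active = inhibition above about 30%, limit read from the data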;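 note: 0% = p47phox with labelled peptide and 100% = labelled peptide alone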
Target sequence (P14598 whole entry, looked up): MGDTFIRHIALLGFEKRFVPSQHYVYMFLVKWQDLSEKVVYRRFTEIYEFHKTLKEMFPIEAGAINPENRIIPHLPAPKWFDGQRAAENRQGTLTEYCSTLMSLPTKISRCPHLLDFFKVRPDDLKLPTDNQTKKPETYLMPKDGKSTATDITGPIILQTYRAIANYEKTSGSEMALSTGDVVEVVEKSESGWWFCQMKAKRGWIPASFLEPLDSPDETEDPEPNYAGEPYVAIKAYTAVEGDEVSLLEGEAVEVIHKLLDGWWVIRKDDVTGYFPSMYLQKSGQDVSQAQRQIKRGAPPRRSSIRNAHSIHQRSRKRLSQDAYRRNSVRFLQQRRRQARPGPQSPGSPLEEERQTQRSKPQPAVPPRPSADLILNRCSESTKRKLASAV
Mcl1-Bid inh: Mcl-1/Bid interaction inhibition; AID 1021; TR-FRET Mcl-1/Bid-Dy647 peptide binding, 1536-well; inhibition, % at 21.7 µM; 220,000 tested, 0.97% active; Q07820;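 active = compounds that cut the binding signal by more than half at the single screening dose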;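 note: His-tagged Mcl-1 with europium anti-His antibody binding Bid BH3 peptide; 0% = Mcl-1 plus peptide wells and 100% = peptide-only wells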
* marks the source's active call; other numbers are inactive results; i = inactive; nt = not tested or not shown; + = active, no number; [ ] = remark or other dose.

SMILES	Mcl-1 Bim block	Mcl1 Noxa PPI	14-3-3 Bad PPI	m-calpain inh	NCF1 inh	Mcl1-Bid inh
O=C(NCCCN1CCN(CCCNC(=O)c2ccc(F)cc2)CC1)c1ccc(F)cc1	-4	3	-1	-54	-7	-25
O=C(c1cccnc1)N1CCN(Cc2ccc3c(c2)OCO3)CC1	-2	11	76*	-13	-9	61*
Cc1ncc(CO)c(/C=N/NC(=O)c2cc(O)c(O)c(O)c2)c1O	4	67*	-2	-98	2	-66
O=C(CCN1C(=O)C2CCCCC2C1=O)Nc1ccc(F)c(F)c1F (stereo unspecified)	0	18	7	14	2	-6
CCOC(=O)N1CCC(NC(=O)c2ccc3c(c2)sc2nc(-c4cccc(OC)c4)cn23)CC1	-14	-2	75*	-120	13	-87
CCN1CCCc2cc(CN(CCN3CCOCC3)C(=S)Nc3ccc(OC)c(OC)c3)ccc21	-1	25	3	-60	-11	-66
S=c1[nH]nc(-c2cc(-c3ccccc3)n[nH]2)n1/N=C/c1ccc(Br)s1	nt	70*	50	-2	14	48
CSc1nc2cc(C)nn2c(-c2ccccc2)c1C#N	nt	-10	94*	10	6	-7
Cc1ccccc1CN1CCN(S(=O)(=O)c2cccs2)CC1	0	1	-19	9	-11	-8
COc1ccc2c3c(cccc13)C(=O)N(O)C2=O	3	-117	-24	-57	4	-37
O=[N+]([O-])/C(C(Cl)=C(Cl)Cl)=C(\Nc1ccc(F)cc1)n1cncn1	3	20	50	-2	-9	73*
CS(=O)(=O)C1=NSC2=NC(=O)/C(=C\c3cccn3-c3ccccc3Cl)C(=N)N21	1	89*	4	11	-91	-8
CCOC(=O)c1[nH]ncc1CN1CCC(Cc2cccc(OC)c2)(C(=O)OCC)CC1	nt	-17	0	-20	11	-15
C/C(=N/N=C1/NC(=O)CC(C(=O)Nc2ccccc2)S1)c1cccs1 (stereo unspecified)	-6	21	-7	-11	-17	-10
CSc1nsc(N/N=C/c2ccccc2)c1C#N	-1	6	-17	-82	-19	-56
O=C(CN1C(=O)/C(=C\c2cccc(Cl)c2)Oc2ccccc21)N1CCN(c2ccccn2)CC1	-2	-3	0	-431	2	1
CCOc1ccc2nc(NC(=O)c3cccc(-c4cc5ccccc5oc4=O)c3)sc2c1	-6	76*	52	-16	57*	84*
CCCCn1nc2cc(C(=O)NCc3ccc(OC(F)(F)F)cc3)ccc2c1OC	-2	15	71*	-120	-7	-13
Cn1c(C(=O)NCc2ccccc2)cc2oc3ccccc3c21	4	-8	-8	7	31*	-22
O=C(c1cccnc1)N1CCN(Cc2cccc(Br)c2)CC1	0	27	71*	-10	-8	19
CN(C)c1ccc(C(c2ccc(N(C)C)cc2)c2ccc([N+](=O)[O-])cc2)cc1	nt	15	-2	-10	37*	-46
CCCN(C(=O)c1cc2c(s1)CCC2)c1c(N)n(Cc2ccccc2)c(=O)[nH]c1=O	nt	62*	12	-41	1	-24
O=C(N/N=C/c1ccc(COc2ccc(Br)cc2)o1)c1ccco1	-1	1	-2	-8	-9	-11
CCc1ccc(NC(=O)N(CCN2CCOCC2)Cc2ccc3c(c2)CCCN3CC)cc1	-7	74*	-10	25	43*	-69
C/C(=N/NC(=O)CNC(=O)c1cccnc1)c1ccc([N+](=O)[O-])cc1	2	73*	2	26	-4	3
SMILES	Mcl-1 Bim block	Mcl1 Noxa PPI	14-3-3 Bad PPI	m-calpain inh	NCF1 inh	Mcl1-Bid inh
CCC(=O)NC(c1ccc(N(C)C)cc1)c1c(O)ccc2ccccc12 (stereo unspecified)	1	51*	-2	8	-2	-18
CCCSc1nc(N)c2c3c(sc2n1)CN(C)CC3	0	32	-2	-41	-10	-36
CNC(=O)c1c(NC(=O)c2cc(-c3cc(C)c(C)cc3O)n[nH]2)sc2c1CCCC2	nt	60*	29	-99	3	9
CCN(CC)CCNC(=O)/C(=C/c1cn(CC)c2ccccc12)NC(=O)c1cc(OC)c(OC)c(OC)c1	2	16	-8	21	-6	-52
COc1cccc(NC2=NCC(=O)N2Cc2cccs2)c1	-3	15	71*	9	-2	17
NC(=O)c1cc(N)ccc1N1CCCC1	-2	23	2	-42	140*	-26
CCCCNC(=O)C(c1ccc(OCC(=O)OC)c(C(=O)OC)c1)N(CCc1c[nH]c2ccccc12)C(=O)CCCCCN1C(=O)NC(c2ccc(-c3ccccc3)cc2)C(C(=O)OCc2ccccc2)=C1C (stereo unspecified)	nt	-11	1	-46	-19	-76
COc1ccc(/C=N/Nc2nc(-c3cccnc3)nc3ccccc23)cc1OC	nt	50	0	-20	-11	-22
Cn1c(=O)c2c(nc(OCc3ccccc3)n2C)n(C)c1=O	1	6	4	6	-3	-7
CSc1nc2ccc(Cl)cc2[nH]1	-1	5	-2	-17	-12	-5
NC(=O)c1ccc(N2CCN(c3ccc(O)cc3)CC2)c([N+](=O)[O-])c1	4	64*	-11	-21	2	-38
CCCCCC/C(C)=C1/SC(=S)NC1=O	-1	-4	1	14	-40	-29
CC1CCc2cc(F)ccc2N1C(=O)CCC(=O)O (stereo unspecified)	0	-9	-5	3	-1	1
COc1cc(OC)c2c(-c3ccccc3)cc(=O)oc2c1C(CCN1CCN(c2ccccc2)CC1)c1ccc(N(C)C)cc1 (stereo unspecified)	nt	-20	3	-54	-2	-142
CCOc1ccc(NC(=O)/C=C/c2ccccc2)c([N+](=O)[O-])c1	-2	22	4	4	-9	-24
COc1ccc(S(=O)(=O)N2CCN(C(=O)Cc3cccs3)CC2)cc1	-4	10	-3	24	3	4
Nc1cc2nsnc2cc1Br	0	61*	8	25	18	-44
O=C(O)CCCCCN1C(=O)/C(=C\c2cn(-c3ccccc3)nc2-c2cccs2)SC1=S	nt	99*	64	30	-5	89*
C/C(=N\NC(=O)c1c(Cl)c(C)nn1C)c1cccc(NC(=O)COc2ccccc2)c1	4	-65	20	40	15	60*
Cc1c(C(=O)OCC(=O)NCc2ccc3c(c2)OCO3)cccc1[N+](=O)[O-]	-10	8	-5	-2	-3	-27
O=C(c1ccco1)N1CCN(Cc2cccc(F)c2)CC1	1	32	73*	-11	-5	22
CCn1cc(CNC(=S)Nc2cccc(Cl)c2C)cn1	-5	10	-8	4	-8	-1
Cc1nnc(SCC(=O)Nc2nc(-c3ccccc3)cs2)n1N	-1	5	1	-16	-75	-20
C/C(=N/NC(=O)c1cc(O)c(O)c(O)c1)c1ccc([N+](=O)[O-])cc1	8	59*	-3	-20	-4	-50
COc1cc(/C=N/NC(=O)c2ccc(COc3ccccc3Cl)o2)cc(Br)c1O	-19	73*	38	-29	15	40
CN(C)S(=O)(=O)c1cccc(-c2nn(-c3ccccc3)cc2/C=C(\C#N)c2nc3ccccc3[nH]2)c1	-3	4	-5	-103	-100	5
